Active and inactive are the calls of the source.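 The calls were made as follows: active = half-maximal concentration under 30 µM, fit with over 36% top-dose inhibition and error below a fifth of it; inactive = the rest.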
The molecules below were run against Integrin alpha-4 (Homo sapiens) (UniProt P13612) (assay: allosteric VLA-4 ligands by LIBS antibody binding, SAR follow-up, U937 cells, powder samples, set 2 (AID 588448)). Details: HUTS-21 LIBS mAb binding, flow cytometry; series mostly up to 66.7 µM.
Sequence of Integrin alpha-4 (Homo sapiens) (P13612 whole entry, looked up): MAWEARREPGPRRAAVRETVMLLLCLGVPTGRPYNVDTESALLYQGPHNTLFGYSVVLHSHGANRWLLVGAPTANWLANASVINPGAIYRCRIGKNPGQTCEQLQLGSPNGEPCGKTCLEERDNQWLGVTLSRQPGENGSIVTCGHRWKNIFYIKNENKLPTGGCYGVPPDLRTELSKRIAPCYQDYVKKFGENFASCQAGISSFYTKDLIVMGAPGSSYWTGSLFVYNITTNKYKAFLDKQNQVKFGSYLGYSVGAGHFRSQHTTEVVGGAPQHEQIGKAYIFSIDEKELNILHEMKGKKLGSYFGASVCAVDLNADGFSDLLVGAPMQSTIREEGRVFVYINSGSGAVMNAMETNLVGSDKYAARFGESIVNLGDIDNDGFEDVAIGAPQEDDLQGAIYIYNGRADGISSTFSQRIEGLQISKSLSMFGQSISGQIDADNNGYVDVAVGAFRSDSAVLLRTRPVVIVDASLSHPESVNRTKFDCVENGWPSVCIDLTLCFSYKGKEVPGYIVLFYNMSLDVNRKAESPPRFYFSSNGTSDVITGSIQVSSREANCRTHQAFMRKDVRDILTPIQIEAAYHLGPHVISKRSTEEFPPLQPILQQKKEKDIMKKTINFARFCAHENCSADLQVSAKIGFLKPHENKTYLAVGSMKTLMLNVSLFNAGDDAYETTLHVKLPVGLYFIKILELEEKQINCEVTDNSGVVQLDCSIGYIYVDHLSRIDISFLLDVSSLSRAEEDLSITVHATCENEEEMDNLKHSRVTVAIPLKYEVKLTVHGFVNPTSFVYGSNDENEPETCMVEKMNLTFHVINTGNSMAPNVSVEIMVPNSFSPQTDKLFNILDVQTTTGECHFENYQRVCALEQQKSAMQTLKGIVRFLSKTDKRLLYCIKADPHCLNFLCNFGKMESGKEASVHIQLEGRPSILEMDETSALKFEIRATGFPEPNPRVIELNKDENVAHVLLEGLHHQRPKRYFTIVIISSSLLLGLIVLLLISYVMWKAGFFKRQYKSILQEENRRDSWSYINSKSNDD

outcome, inactive:
CC(=O)N(C)Cc1nc2ccccc2n1CCOc1ccc(C)cc1, COCCn1c(C2CC(=O)N(Cc3ccco3)C2)nc2ccccc21 (centres undefined), CCN1CC(c2nc3ccccc3n2CCOc2ccccc2)CC1=O (centres undefined), Cc1ccc(-c2nc(CN3C(=O)C4CC=CCC4C3=O)cs2)cc1 (centres undefined), CSc1ccccc1OCc1cc(C(=O)N2CCCC2)no1, Cc1nc(C)c(C(=O)N2CCCC2c2nc3ccccc3s2)s1 (centres undefined), Cn1cc(C(=O)N2CCCC2c2nc3ccccc3s2)cn1 (centres undefined), CN1CC(c2nc3ccccc3n2CCOc2ccccc2)CC1=O (centres undefined), CCn1c(C2CC(=O)N(c3ccccc3OC)C2)nc2ccccc21 (centres undefined), COc1ccccc1Cn1c(C2CC(=O)N(C)C2)nc2ccccc21 (centres undefined), COc1ccccc1N1CCN(CC(=O)c2ccc(F)cc2)CC1, O=C(c1ccc(OCCN2CCCCC2)cc1)c1c(-c2ccc(O)cc2)sc2cc(O)ccc12, Cc1ccc(C)n1-c1ccc(C(=O)N(C)Cc2ccco2)cc1, COCCn1c(C2CC(=O)N(c3cccc(C)c3)C2)nc2ccccc21 (centres undefined), Cc1oc(-c2cccs2)nc1CN1C(=O)C2CC=CCC2C1=O (centres undefined), COCC(=O)N1CCC2(CCCN(CCc3ccccc3)C2=O)C1 (centres undefined), COc1ccc(C2CCCN2C(=O)c2sccc2C)cc1OC (centres undefined), COCCn1c(C2CC(=O)N(c3ccccc3C)C2)nc2ccccc21 (centres undefined), Cc1nc2ccccc2n1CCc1noc(COc2ccccc2)n1, COc1cc(OCc2ccccc2)ccc1CN1CCN(C)CC1, CCOCCn1c(C2CC(=O)N(c3ccccc3)C2)nc2ccccc21 (centres undefined), COc1ccc(-c2nn(Cc3ccccc3)cc2C(=O)N2CCC2)cc1, CCN1CC(c2nc3ccccc3n2Cc2ccccc2)CC1=O (centres undefined), Cc1cc(C(=O)N2CCCC2c2nc3ccccc3s2)on1 (centres undefined), Cc1cc(C(=O)N2CCCC2c2ccc3c(c2)OCCO3)sc1C (centres undefined), CCOc1ccccc1N1CC(c2nc3ccccc3n2C)CC1=O (centres undefined), O=C1C2CC=CCC2C(=O)N1Cc1csc(Cc2ccccc2)n1 (centres undefined), CN(Cc1ccco1)C(=O)c1ccc(-n2cnc3ccccc32)cc1, CCn1c(C2CC(=O)N(CCc3ccccc3)C2)nc2ccccc21 (centres undefined)

— PubChem BioAssay AID588448 (NMMLSC, 2011)
